Assay outcomes deposited in PubChem by National Center for Advancing Translational Sciences (NCATS).
aSyn rescue: alpha-synuclein toxicity inhibition in yeast; Yeast expressing alpha-synuclein, growth rescue, BacTiter-Glo, 24 h; Potency, µM (top dose mostly 46.1 µM), for inactives: top-dose growth rescue (activation), hits mostly activators; 0.14% of 370,000 active; further: % of control where 0% means no effect; nearly all actives have a fitted effect of over 65% in size
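Rescue of yeast growth: cells expressing toxic alpha-synuclein, induced in galactose at OD600 0.02, incubated with compound 24 h at 30 C. ATP luminescence quantified growth; inhibitors of toxicity appear as activators.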
TDP-43 yeast inh: TDP-43 toxicity inhibition in yeast; Potency, µM (titrated, usually from 46.1 µM), inactives show top-dose growth rescue (activation), hits mostly activators; TDP-43 expressing yeast growth rescue, BacTiter-Glo, 24 h; 1.8% of 410,000 active; AID 652104; further: % of control where 0% means no effect; nearly all actives have a fitted effect of over 50% in size
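Luminescence from BacTiter-Glo reports growth of TDP-43-expressing yeast after 24 hr at 30 deg C with compound. Cells were raffinose-pregrown to mid-log, then seeded in galactose medium at OD600=0.02.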
Abeta yeast res: compounds reversing amyloid beta toxicity in yeast; yeast expressing A-beta42, growth rescue, OD600, 48 h; response scale: 0% DMSO, 100% iron-clioquinol control; Potency, µM (top dose mostly 46.1 µM), most hits filed as activators; 0.063% of 410,000 active; further: nearly all actives have a fitted effect of over 55% in size
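Yeast growth medium received pinned compounds, then yeast cells expressing toxic A-beta were added; plates incubated at 30 C for 48 hr. Growth read as absorbance at 600 nm, normalized to DMSO and equimolar FeCl3 plus clioquinol controls.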
FUS yeast rescue: suppressors of FUS proteinopathy in yeast. Potency, µM (top dose mostly 76.6 µM), actives largely listed as activators. 0.24% of 390,000 active. S. cerevisiae FUS-expressing, growth rescue, OD600, 24 h;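 further: plate controls were DMSO vehicle for no effect and reference control for full effect; nearly all actives have a fitted effect of over 55% in size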
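S. cerevisiae expressing FUS from galactose induction served as the toxicity model. Growth after 24hr at 30C, read as absorbance at 600 nm, indicates suppression of toxicity; compounds dosed at several concentrations.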
Mito fusion act: mitochondrial division inhibition or fusion activation; 0.23% of 320,000 active; AID 485298; S. cerevisiae fusion-defective mutant growth rescue, CellTiterGlo 48 h; Potency, µM (series often up to 46.1 µM), for inactives: at the highest dose growth rescue (activation), hits mostly activators; further: % of control where 0% means no effect; nearly all actives have a fitted effect of over 45% in size
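Compounds are tested for their ability to restore growth of mitochondrial fusion-defective yeast strains at non-permissive 37C in YPEG medium over 48 hours. Viability is quantified by luciferase luminescence.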
* marks the source's active call; other numbers are inactive results; i = inactive; ? = inconclusive; / = not tested or not shown; [ ] = another dose, or the depositor's remark. In the library only some 2.2% were active in any assay of this set; here they are far more common. The call rests on the fitted dose curve; in most records, active means well fitted curve in the direction sought with a large enough effect; inconclusive means small, poorly fitted or top-dose-only effect, or another doubt; inactive means no such curve, though single readings can be large; an effect the other way counts as inactive or inconclusive. Potency means the concentration at half of the fitted maximal effect.

SMILES	aSyn rescue	TDP-43 yeast inh	Abeta yeast res	FUS yeast rescue	Mito fusion act
CCc1ccc(NC(=O)c2ccc3c(c2)c(C)c(C)n3Cc2ccccc2)cc1	/	-2.5%	i	i	/
COc1cccc(OC)c1C(=O)OCC(=O)NCCNC(=O)COC(=O)c1c(OC)cccc1OC	-3.1%	8.1%	i	i	/
Cc1ccccc1C(=O)N1CCc2c([nH]c3ccccc23)C1C(F)(F)F (configuration not stated)	12.7%	22.4µM*	i	i	15.5%
COc1cc(-c2cnc3c(NC=O)cc(-c4cccc(C(F)(F)F)c4)cn23)cc(OC)c1OC	10.9%	0.0%	i	?	/
COc1ccc2c(c1)C(C)CC(C)(C)N2C(=O)NC1CCCCC1 (configuration not stated)	1.5%	-22.7%	i	i	-3.7%
Nc1nonc1-n1nnc(C(=O)N/N=C/c2cc(Br)ccc2O)c1CNc1ccccc1	-3.9%	1.1%	i	i	-5.8%
Cc1cc(Nc2cccc(C(F)(F)F)c2)nc2ccc(NC(=O)c3cncc(Br)c3)cc12	/	14.0%	i	?	/
O=C(CCOc1ccccc1)NO	1.7%	/	/	/	/
COc1cc(-c2nc(C)c(C(C)=O)n2O)ccc1OCC(=O)Nc1ccc(F)cc1	-5.6%	19.3%	i	i	-6.0%
OCCCCC#Cc1c(-c2ccsc2)sc2ccccc12	-34.1%	14.1µM*	i	i	-25.5%
Nc1cc2c(cc1C(=O)c1cccc(Br)c1)OCCO2	-4.0%	14.1µM*	i	i	23.5%
Cc1nc2c(-c3ccccc3)c(C)nn2c(C)c1CCC(=O)N1CCN(c2ccc(F)cc2)CC1	/	14.1µM*	i	i	/
O=C1c2ccccc2C(=O)N1C1C=CC=CC=C1	?	25.1µM*	i	i	/
O=c1c2ccc([N+](=O)[O-])cc2ncn1CCOc1cccc(Br)c1	4.8%	4.7%	i	i	3.6%
CN(Cc1cc(Cl)cc(Cl)c1)CC(C(=O)c1ccccc1)c1ccccc1 (configuration not stated)	26.0%	12.6µM*	i	/	/
CCOC(=O)Cc1cc(C(=O)Nc2ccc(Br)cc2)sc1-c1ccc(C)cc1	/	16.3%	i	i	/
COc1ccc(COc2cccc3ccc(C)nc23)cc1F	13.9%	29.7%	i	i	3.9%
O=C(CSc1nc2ncccc2o1)Nc1cccc(C(F)(F)F)c1	/	10µM*	12.6µM*	i	/
CC(CNC(=O)c1ccccc1Cl)NC(=O)c1ccccc1Cl (configuration not stated)	-5.1%	-7.4%	i	i	/
CC[n+]1c(/C=C/C=C/N(C(C)=O)c2ccccc2)sc2ccccc21	-5.1%	-22.1%	i	17.8µM*	2.4%
O=C1NC(=O)c2cc(NC(=O)C3CCCO3)ccc21 (configuration not stated)	0.7%	21.6%	i	i	1.1%
CC(C)n1c(=O)c2ccccc2n1Cc1cn(C2CCCC2)nn1	-4.8%	5.0%	i	i	/
COc1ccc(C(=O)Nc2nc3n(n2)C(c2ccc(F)cc2)C=C(c2ccc(Cl)cc2)N3)cc1 (configuration not stated)	/	0.0%[9.22 µM]	i	?	/
C[C@@H]1CCCCO[C@H](CN(C)C(=O)Nc2cccc3ccccc23)[C@@H](C)CN([C@H](C)CO)C(=O)c2cc(N(C)C)ccc2O1	-1.9%	0.0%	i	i	/
Fc1ccccc1NC(=S)NCCc1cccc(Cl)c1	-0.6%	?	22.4µM*	i	-1.9%
SMILES	aSyn rescue	TDP-43 yeast inh	Abeta yeast res	FUS yeast rescue	Mito fusion act
Cc1cc(Nc2cccc(Cl)c2)nc2ccc(NC(=O)c3cncc(Br)c3)cc12	/	22.4µM*	i	31.6µM*	/
O=C(NC(=S)NCc1ccccc1)c1ccc2c(c1)OCO2	1.7%	25.1µM*	i	/	?
COC(=O)[C@]12C[C@H](CC(=O)N3CCOCC3)C(=O)N(Cc3cccc4ccccc34)C1=C[C@H](C(C)(C)C)O[C@@H]2C	/	/	/	22.4µM*	/
CN(C(=O)c1ccc2c(c1)C(=O)N(CCC1=CCCCC1)C2=O)C1CCCCC1	7.3%	22.4µM*	i	i	9.8%
Cc1cc(C)nc(Sc2ccc([N+](=O)[O-])cc2[N+](=O)[O-])n1	-4.6%	-2.8%	i	/	1.9%
O=[N+]([O-])c1cccc(-c2cc(-c3cc(Br)ccc3O)[nH]n2)c1	-7.1%	12.6µM*	i	i	-49.3%
